ChEMBL document CHEMBL4513216, “Probing the Open Global Health Chemical Diversity Library for Multistage-Active Starting Points for Next-Generation Antimalarials” (ACS Infect Dis, 2020)
Screen size: about 68,000 compounds; about 2,700 (4%) showed an effect of 50% or more. Many of the other results were omitted from the sample, so strong results are more common in it than they were.

Each compound was assayed on Plasmodium berghei (assay: Screen against P. berghei liver stage (PbLuc), transformed with Luciferase, at 2uM). Conditions: tested at 2 uM.
Assay type: functional, HepG2

SMILES | INHIBITION [%]
CCOC(=O)N1CCN(c2nc(NC3CC3)c3ccccc3n2)CC1 | 27.85
CCn1cnnc1C1CCN(C(=O)c2cccc(-n3cccc3)c2)CC1 | -6.48
CC(C)c1n[nH]c(C(=O)Nc2ccccn2)c1Br | 78.42
O=C(COc1ccc(Cl)cc1)N1CCOCC1c1ncon1 (stereo not given) | -29.5
COC(=O)CN(C(=O)c1ccc(Cl)o1)c1cccc(F)c1 | 34.65
CCN(Cc1cccs1)C(=O)c1ccc(=O)n(C)c1 | 50.59
Cc1ccc(CN(C(=O)NCC(c2cccs2)N(C)C)C2CC2)o1 (stereo not given) | -38.2
O=C(c1ccc(S(=O)(=O)NCCc2ccccn2)cc1)N1CCCC1 | 29.41
O=C(C1CC(F)(F)C1)N1C[C@@H]2CN(CC3CC3)CCO[C@@H]2C1 | -14.21
COCCCN1CCN(c2ncnc3nc(C)cc(C)c23)CC1 | 19.27
CN(Cc1cccs1)c1cc(N2CCCC2CO)ncn1 (stereo not given) | -25.71
c1cc(CN2CCOCC3(C2)CN(Cc2nccs2)CCO3)ccn1 (stereo not given) | 24.93
Cc1nnc(CN(Cc2ccc(Cl)c(Cl)c2)C2CC2)o1 | 50.59
CCOC(=O)Cc1csc(NC(=O)c2cc(=O)c(OC)c[nH]2)n1 | -5.51
CCN(CC)CCNC(=O)c1cnc(-c2ccccc2)nc1 | -16.21
CCOCCCNC(=O)c1nc2c(s1)CCCN2c1ccc(C)nn1 | -14.63
Cn1nc(C2CCN(CC(=O)NC3CC3)CC2)n(-c2ccccc2)c1=O | 60.64
CC(C)c1cc(C(=O)NCCN2CCCS2(=O)=O)n[nH]1 | -61.61
O=C(NCC1(c2cccs2)CCCCC1)N1CCOC(CO)C1 (stereo not given) | -46.5
Cc1nc2c(c(NCCc3nccs3)n1)CCN(CC1CC1)CC2 | -28.09
CN(CCCNC(=O)CN1CCS(=O)(=O)CC1)c1ccccc1 | -20.29
CC(C)=CCN1C[C@@H]2CN(C(=O)c3cnccc3C)C[C@]2(C(=O)O)C1 | -9.48
O=C([C@@H]1C[C@@H]2CCN(C3CCOCC3)C[C@H]2O1)N1CCCC1 | -26.64
COc1cc(-c2nc3c([nH]2)CCCNC3=O)ccc1OC(C)C | -20.6
O=C(NC1CC1)N1CCN(c2cnccn2)CC1 | 11.24

SMILES | INHIBITION [%]
O=C(N1CCCO1)[C@@]12CCO[C@@H]1CCN(Cc1cccs1)C2 | 17.31
N#Cc1cc(CSCCN2CCOCC2)ccc1F | 39.71
CCN(C(=O)NCc1cccnc1N(C)C)C(C)c1cccnc1 (stereo not given) | 57.75
CCCNC(=O)NC(=O)CN1C=Nc2ccccc2S1(=O)=O | -35.65
O=C(NCc1nnc2n1CCC2)N1CCC2(CCCCC2)CC1 | 26.74
CN(C)c1cc(C(=O)N2CCCCC2Cn2cccn2)ccn1 (stereo not given) | -7.15
Cc1nc(N2CCOCC2)nc2c1COCC21CCN(CC(C)C)C1 (stereo not given) | 53.55
COc1c(C)cnc(CN2CCCC2c2noc(C)n2)c1C (stereo not given) | 4.87
Cc1ccsc1CNC(=O)CC1CN(C(=O)OC(C)(C)C)C1 | 55.36
CCc1nnc2n1CCN(Cc1csc(NC(C)=O)n1)C2 | -5.09
CC(=O)N1CCN(Cc2ccc(F)cc2)CC2(CC(=O)N(C)C2)C1 (stereo not given) | 44.68
CCc1c(NCc2cccnc2)cnn1CC(C)C | -16.94
O=S(=O)(Cc1ccccc1Cl)NCCCN1CCCC1 | 49.88
CN(CC(=O)N1CCC(Oc2ccc(C(F)(F)F)cn2)CC1)S(C)(=O)=O | 17.26
CC(=O)N1CCOC(c2cc(N3CC(O)C3)nc(C)n2)C1 (stereo not given) | 18.8
Cc1ccccc1[C@@H]1CN(CCCS(=O)(=O)N(C)C)C[C@H]1C(=O)O | 52.3
O=C(CC1=CCCCC1)N1CCC(Cn2cc(CCO)nn2)CC1 | -8.21
CCN(C)Cc1n[nH]c(=O)n1-c1cc(F)ccc1C | 5.78
Oc1cccc(CN2CCN(C3CCc4ccccc4C3)CC2)c1 (stereo not given) | -5.87
Cc1cnc(NC(=O)NC(CCO)c2cccs2)s1 (stereo not given) | -11.51
CN(CCO)CC1COCCN1C(=O)CCC1CCCC1 (stereo not given) | 69.06
CCc1nccn1-c1cccc(C2CCN(C(=O)COC)CC2)n1 | 47.4
CS(=O)(=O)Cc1cc(F)ccc1NCc1nnsc1Cl | -13.68
COc1cccc(NC(=O)N(CCC(F)(F)F)C[C@H](O)CO)c1 | 50.6
Cc1cnn(C2CCCN(C(=O)c3ccnc(N(C)C)c3)C2)c1 (stereo not given) | -21.91

SMILES | INHIBITION [%]
CC(C)Cc1nc(CN2CCOC(Cn3cncn3)C2)no1 (stereo not given) | 40.17
Cc1ccccc1C(=O)N1CCC2(CCC(C(=O)NCC3CC3)O2)CC1 (stereo not given) | -28.91
CC1=N[C@@]2(CC[C@@H]3CN(CC(=O)N(C)C)C[C@@H]32)C(=O)N1CC1CC1 | -25.29
Cc1ccc(CNCc2nnc3n2CCCC3C(F)(F)F)s1 (stereo not given) | -73.29
CCOC(=O)c1cnn(C2CCN(C(=O)CC(C)(C)C)CC2)c1N | -40.25
Cc1nn(C)c(Cl)c1C1CCCN1C(=O)c1cnccn1 (stereo not given) | 3.86
Cc1cc(NC(=O)CNC2CCCN(c3cccnn3)C2)on1 (stereo not given) | -3.06
O=C([C@@H]1C[C@@H]2CCN(C3CCOCC3)C[C@@H]2O1)N1CCCC1 | 65.26
COC(=O)C(c1cc(F)ccc1F)N(C)C(=O)c1cnc(C)cn1 (stereo not given) | 60.09
COc1ccccc1C(C)CC(=O)N1CC[C@H](O)C1 (stereo not given in full) | -22.65
Cc1nnsc1C(=O)N1C[C@@H]2CC[C@H]1CN(c1cnccn1)C2 | 28.73
O=C(Nc1cc(-c2ccccc2)on1)N1CC[C@H](O)C1 | -9.71
Cc1n[nH]c(C)c1C1CCCN1C(=O)c1coc(Br)c1 (stereo not given) | 28.43
O=C(c1cccnc1O)N(CCO)Cc1cc(Br)ccc1F | 52.89
CN(CC1CCCO1)C1CCN(CCc2ccccn2)CC1 (stereo not given) | 14.82
Cc1ncc(C(=O)N2CCCN(Cc3ccccc3F)CC2)c(O)n1 | 52.74
Cc1ccc(S(=O)(=O)N2CCC(N3CCCCC3)CC2)cc1C | -25.62
COc1ccccc1[C@@H]1CN(C(=O)c2csc(C)n2)C[C@H]1C(=O)O | 10.69
O=C1NC2(CCN(Cc3nccs3)CC2)CC1c1ccncc1 (stereo not given) | 53.54
CC[C@@]1(O)CCN(CCCOc2ccc(C(N)=O)cc2)C[C@H]1O | -15.75
CC(C)CN1CCC2(C=C(C(=O)NC3CC3)c3ccccc32)CC1 | -14.63
CC(C)OC(=O)CNC(=O)Nc1ccc(-c2nc(C(C)C)no2)cc1 | -13.72
Cc1cc(C(=O)NC2CCN(CC(N)=O)CC2)nn1C(C)(C)C | 61.06
Cc1nc(C(C)C)sc1C(C)N(C)C(=O)c1ccc(=O)n(C)c1 (stereo not given) | -11.76
COc1ccc(C(=O)NCCCNc2ncccn2)c(OC)c1 | 48.21

SMILES | INHIBITION [%]
CCN1CCC2(CC1)OCCN2C(=O)c1cc(Cl)c(OC)c(Cl)c1 | 19.62
COc1cc(CNC(=O)Nc2nnc(C(F)(F)F)s2)ccc1O | 45.4
CC1CCN(S(=O)(=O)N2CCC(Oc3cnccn3)CC2)CC1 | 52.82
O=C([C@@H]1COC[C@H]2CN(C3CCCC3)C[C@H]21)N1CCC(F)CC1 | 9.45
O=C(CN1CCS(=O)(=O)CC1)Nc1ccc(N2CCCC2)nc1 | -4.89
Cc1cnn(CC2CCCN2C(=O)c2cnc3n[nH]c(C)c3c2)c1 (stereo not given) | -27.31
COc1ncc(CN(C)C2CCN(C(C)C)CC2)cn1 | 36.08
CN(C)c1ccc(CCCNC(=O)NCC(O)c2ccsc2)cc1 (stereo not given) | 34.55
CS(=O)(=O)NCCCn1ccc2ccccc21 | 24.23
O=C([C@H]1C[C@@H]2CCN(C3CCOCC3)C[C@H]2O1)N1CCCC1 | 18.65
Cc1nc(CCN)cc(N2CCCN(C(=O)c3ccco3)CC2)n1 | 54.3
CC(=O)NCCNC(=O)Nc1ccc(C)cc1OCc1ccccc1 | 3.22
O=C(CN1CCCC1)N1CCCC(c2cc(=O)n3c(n2)CCCCC3)C1 (stereo not given) | 18.22
Cn1cc(CN(C(=O)c2ccc(O)c(Cl)c2)C2CC2)cn1 | -33.15
COc1ccc(-c2nc(C3CCNCC3)cc3c2ncn3C)cc1 | -0.45
O=C(NCC1CC1)C1CN(C(=O)c2ccco2)CC12CCOCC2 (stereo not given) | 14.39
Cc1noc(C)c1CN1C(=O)[C@@H]2CC[C@H]1CN(C(=O)c1cscn1)C2 | -13.89
CCCN1CCN(Cc2cn(CCC(N)=O)c3ccccc23)CC1 | 38.62
CCn1c(CC2CCN(C(=O)C3CCOC3)CC2)nn(C)c1=O (stereo not given) | -47.18
O=C(Nc1ccccc1)N1CCC2(CC(=O)N(c3ccsc3)C2)C1 (stereo not given) | 57.31
Cc1cc(CN2CCCC2c2c(C)nn(C)c2Cl)on1 (stereo not given) | -50.23
O=C([C@@H]1CCO[C@@H]2CCN(CC3CC3)C[C@H]21)N1CCCCO1 | 57.07
CC(C)n1nc(CN2CCCC2)c2c1CN(CC1CC1)CC2 | -29
CCC(NC1CCCC1)c1ccc(S(C)(=O)=O)cc1 (stereo not given) | 58.65
CC(C)CNC(=O)CCN1C(=O)CCc2cc(F)ccc21 | 55.39
